Experimental data taken from PubChem BioAssay (NCATS).
Values joined by “and” are separate entries in the source; they are usually repeats but may differ in a detail not shown here. Identical values can stand only once. Results filed as inconclusive are left out. Values without a mark were called inactive. Active and inactive are the calls of the source. The call rests on the fitted dose curve; in most records, active means well fitted inhibition curve with a large enough effect; inconclusive means small, poorly fitted or top-dose-only effect; inactive means flat fitted curve, though single readings scatter.

assay: P-glycoprotein substrates identified in KB-8-5-11 adenocarcinoma cell line, qHTS therapeutic library screen (AID 1346987); conditions: KB-8-5-11 (P-gp overexpressing) viability, CellTiter-Glo, 72 h; series mostly up to 44.5 µM; activity change, negative = cytotoxicity: at the top concentration; further: nearly all actives have a fitted effect of over 65% in size
How it was run: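 P-gp-mediated resistance screen: KB-8-5-11 cells treated 72 h with compounds in dose-response. CellTiter-Glo viability.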
On the % scale 0 is the no-effect control and ±100 the full control effect; potency means the concentration at half of the fitted maximal effect.

SMILES | outcome | activity change, negative = cytotoxicity | Potency
COc1cc([C@H]2OC[C@]3(OC(C)=O)[C@@H](c4ccc(O[C@@H]5O[C@H](CO)[C@@H](O)[C@H](O)[C@H]5O)c(OC)c4)OC[C@H]23)ccc1O | inactive [at 17.3 µM] |  | 
O=C(COc1ccc(Cl)cc1)NC1CCC(NC(=O)COc2ccc(Cl)cc2)CC1 (stereo not drawn) |  | -6.68% | 
COc1ccc(/C=C/C(=O)O[C@@H]2[C@@H](O)[C@H](C)O[C@@H](OC3C4C=COC(O[C@@H]5O[C@H](CO)[C@@H](O)[C@H](O)[C@H]5O)C4C4(CO)OC34)[C@@H]2O)cc1OC (stereo partly drawn) | inactive [at 17.3 µM] |  | 
C[C@@H]1O[C@@H](OC[C@H]2O[C@@H](OCC3CCC4CC3C4(C)C)[C@H](O)[C@@H](O)[C@@H]2O)[C@H](O)[C@H](O)[C@H]1O (stereo partly drawn) | inactive [at 17.3 µM] |  | 
C=CC1(C)C=C2C(O)CC3C(C)(C(=O)O)CCCC3(C)C2CC1 (stereo not drawn) | inactive |  | 
CC1CC(O)CC(C)(C)C1(O)CCO (stereo not drawn) | inactive [at 93.4 µM] |  | 
CC(=O)c1c(C)cc(O)cc1O[C@@H]1O[C@H](CO)[C@@H](O)[C@H](O)[C@H]1O |  | 7.01% | 
O=C1CC(c2ccc([N+](=O)[O-])cc2)=NN1c1ccccc1 |  | 7.46% | 
O=C(O)C1CCCN1 (stereo not drawn) |  | 5.89% | 
Cc1nnc(C(C)C)n1C1CC2CCC(C1)N2CCC(NC(=O)C1CCC(F)(F)CC1)c1ccccc1 (stereo not drawn) | inactive |  | 
COC1CC(=O)C23C(=O)NC(CC(C)C)C2C(C)C(C)=CC3/C=C(\C)CCC1O (stereo not drawn) |  | 6.49% [at 17.3 µM] | 
C=C(C)C(C)C1OC23CC4(CO2)C(CCC2C5(C)CCC(OC6OCC(O)C(OC7OC(CO)C(O)C(OC8OCC(O)C(O)C8O)C7O)C6OC6OC(CO)C(O)C6O)C(C)(C)C5CCC24C)C3C(C)(O)C1OC(C)=O (stereo not drawn) |  | 3.91% [at 9.29 µM] | 
CC1(C)O[C@]23C[C@H]1C[C@H](OC(=O)c1ccoc1)[C@]2(C)[C@@H](OC(=O)c1ccoc1)CCC3(C)O (stereo partly drawn) |  | 1.91% [at 17.3 µM] | 
CC1CCC2(C(=O)OC3OC(COC4OC(CO)C(O)C(O)C4O)C(O)C(O)C3O)CCC3(C)C(=CCC4C5(C)CCC(O)C(C)(C(=O)O)C5CCC43C)C2C1(C)O (stereo not drawn) |  | 1.52% [at 9.29 µM] | 
CN1CCC(c2c[nH]c3ccc(NC(=O)c4ccc(F)cc4)cc23)CC1 | inactive |  | 
O=C(O)C[C@H](O)C[C@H](O)/C=C/c1c(C2CC2)nc2ccccc2c1-c1ccc(F)cc1 |  |  | 8.2 µM (active) and 5.17 µM (active)
O=S(=O)(O)O |  | -0.708% | 
O=C1Nc2ccc(O)cc2O[C@H]1O[C@@H]1O[C@H](CO)[C@@H](O)[C@H](O)[C@H]1O |  | 2.44% | 
CC1CCC2C(C)(C)C(O)CCC2(C)C12Cc1c(O)cc3c(c1O2)CN=C3N (stereo not drawn) |  | 7.64% | 

SMILES | outcome | activity change, negative = cytotoxicity | Potency
C=C1CCC2C(OC(=O)C2(O)COC(C)=O)C2C(=C)C(O)CC12 (stereo not drawn) | inactive |  | 
C/C=C/C=C/C(CC(=O)O)Nc1ccc(C=O)cc1 (stereo not drawn) | inactive |  | 
CCCCC/C=C\C/C=C\CCCCCCCC(=O)O |  | -7.61% | 
CCC(C)/C=C(C)/C=C/C1=CC2=C(Cl)C(=O)C(C)(OC(C)=O)C(=O)C2=CN1C1CCCCN(C(CCC(N)=O)C(=O)O)C1=O (stereo not drawn) | inactive [at 17.3 µM] |  | 
C/C=C(\C)C(=O)O[C@@H]1CC2[C@@H](CC=C3C[C@@H](O[C@H]4C[C@H](OC)[C@H](O[C@H]5C[C@H](OC)[C@H](O[C@H]6C[C@H](OC)[C@H](O[C@H]7C[C@@H](OC)[C@H](O[C@@H]8O[C@H](CO)[C@@H](O)[C@H](O)[C@H]8O)[C@@H](C)O7)[C@@H](C)O6)[C@@H](C)O5)[C@@H](C)O4)CC[C@@]32C)[C@@]2(O)CC[C@H](C(C)=O)[C@@]12C (stereo partly drawn) |  | 3.56% [at 9.29 µM] | 
CC(=O)N[C@H]1[C@H](O[C@H]2CC[C@@]3(C)C(CC[C@]4(C)C3CC=C3C5CC(C)(C)CC[C@]5(C(=O)O)[C@H](O[C@@H]5O[C@H](CO)[C@@H](O)[C@H](O)[C@H]5O)C[C@]34C)C2(C)C)O[C@H](CO[C@@H]2OC[C@H](O)[C@H](O)[C@H]2O[C@@H]2OC[C@@H](O)[C@H](O)[C@H]2O)[C@@H](O)[C@@H]1O (stereo partly drawn) | inactive [at 9.29 µM] |  | 
COc1cc(COC2OC(CO)C(O)C(O)C2O)cc(OC)c1O (stereo not drawn) |  | 4.13% | 
COc1cc(CC(COC2OC(CO)C(O)C(O)C2O)c2cc(/C=C/CO)cc(OC)c2O)ccc1O (stereo not drawn) |  | 9.07% [at 17.3 µM] | 
CC1(C)CC(=O)N(CCCCN2CCN(c3ncccn3)CC2)C(=O)C1 |  | -6.57% | 
C[C@@H]1CCC2[C@@H](C)[C@@H](O)O[C@@H]3O[C@@]4(C)CC[C@@H]1[C@@]23OO4 (stereo partly drawn) |  |  | 10.3 µM (active)
CC1(C)NC2N(C1=O)c1ccccc1C2(O)CC(C(=O)O)n1cnc2ccccc2c1=O (stereo not drawn) | inactive [at 17.3 µM] |  | 
CC1(O)CCC2C(C(=O)O)=COC(OC3OC(CO)C(O)C(O)C3OC(=O)/C=C/c3ccc(O)cc3)C21 (stereo not drawn) |  | 2.76% [at 17.3 µM] | 
C[C@@H]1O[C@@H](O[C@H]2[C@H](OC(=O)C34CCC(C)(C)CC3C3=CCC5C6(C)CC(O)C(O[C@@H]7O[C@H](CO)[C@@H](O)[C@H](O)[C@H]7O)C(C)(C(=O)O)C6CCC5(C)C3(CO)CC4)O[C@H](C)[C@H](O)[C@@H]2O)[C@H](O)[C@H](O)[C@H]1O[C@@H]1OC[C@@H](O)[C@H](O)[C@H]1O (stereo partly drawn) | inactive [at 9.29 µM] |  | 
CCCCCCCCCCCCCCCC(=O)OCC(COC(=O)CCCCCCCCCCCCCCC)OC(=O)CCCCCCCCCCCCCCC |  | -9.26% | 
CCCC(=O)Nc1ncnc2c1ncn2[C@@H]1O[C@@H]2COP(=O)(O)O[C@H]2[C@H]1OC(=O)CCC |  | 17.7% | 
CC(CO[C@@H]1O[C@H](COC(=O)/C=C/c2ccc(O)c(O)c2)[C@@H](O)[C@H](O)[C@H]1O)C1(O)COC(=O)C1 (stereo partly drawn) |  | -5.06% [at 17.3 µM] | 
CCCC(=O)O[C@]1(C(=O)COC(C)=O)CC[C@H]2[C@@H]3C[C@H](F)C4=CC(=O)C=C[C@]4(C)[C@@]3(F)[C@@H](O)C[C@@]21C |  | -4.62% | 
C[C@@H]1CC[C@H]2C(C)(C)[C@H](O)[C@H](O)C[C@]2(C)[C@@]12Cc1c(O)cc3c(c1O2)CNC3=O | inactive |  | 
c1ccc(C(OC2CCN(CCCc3nn[nH]n3)CC2)c2ccccc2)cc1 | inactive |  | 
